# Compound activity from PubChem BioAssay.
# Only a sample is shown.
# aSyn UTR act: Activators working through SNCA 5'UTR binding (MLPCN) | activity score, % (tested at 7.5 µM), hits read low | alpha-synuclein 5'UTR reporter, activators screen | actives 7.1% (n = 300,000); in the data active = activity score below about -60%
# * hit, by the source's call.
SMILES,aSyn UTR act
CC(=O)c1ccc(N=Nc2ccc(C)cc2)cc1,64
COC(=O)N(C)c1nc2ccccc2s1,-77*
COc1ccc(OC)c2c1C(=O)C(Cl)=C(Cl)C2=O,-89*
O=C(c1ccc2nc(Cc3cccc(Cl)c3)oc2c1)N1CCOCC1,-99*
O=[N+]([O-])c1ccc(N/N=C/c2cccc(O)c2O)cc1,-170*
CCC(=O)Nc1ccc(-c2cc3ccccc3oc2=O)cc1,54
OCCN1CCN(CCCN2c3ccccc3Sc3ccc(C(F)(F)F)cc32)CC1,-65*
Cc1nn(-c2ccc(Cl)c(Cl)c2)c(=O)c2ccccc12,-64*
COc1ccc(NC(=O)Nc2nnc(C(C)(C)C)s2)cc1,-67*
O=C(NCCSc1ccccc1)c1ccccc1Cl,-82*
COc1cccc(C2=NO[C@@H]3C(=O)N(c4ccc5c(c4)OCCO5)C(=O)[C@H]23)c1OC,-81*
O=C(NC1CCCCCCC1)NC1CCCCC1,-127*
O=C(CN1C(=O)C2C3C=CC(C3)C2C1=O)Nc1ccc2c(c1)OCCO2 (centres undefined),-116*
O=C(Nc1nc2ccccc2[nH]1)c1ccc(Cl)c(S(=O)(=O)N2CCCC2)c1,-148*
Cc1ccc(NC(=O)c2cccc3ccccc23)cc1,-91*
O=C(O)Cc1sc(Nc2ccccc2)nc1-c1ccc(Cl)cc1,-149*
Cc1cc(NC(=O)c2ccccc2)sc1C,-142*
COc1ccc(C2CC(=O)c3ccccc3O2)cc1 (centres undefined),-147*
COc1ccc(C2=Nn3c(nnc3-c3ccccn3)SC2)cc1OC,56
CC(C)c1ccc(C(=O)NNC(=O)C2C3CCC(C3)C2C(=O)O)cc1 (centres undefined),-115*
O=C(Nc1ccc2c(c1)CCC2)c1cnc(Cl)c(Cl)c1,-190*
COCCCNC(=S)Nc1ccc(C)cc1[N+](=O)[O-],-75*
COc1ccc(-c2noc(C3CCCN(C(=O)Nc4ccccc4F)C3)n2)cc1 (centres undefined),-114*
Cc1ccc(C2=Nc3ccccc3N=C(C(Cl)Cl)C2)cc1,-76*
c1ccc(CSc2nnc(-c3ccncc3)o2)cc1,-104*
SMILES,aSyn UTR act
Fc1ccc(-c2nnc(SCc3cccnc3)o2)cc1,-76*
CSc1ccc(CNc2ccc(C)c(C)c2)cc1,-139*
Brc1ccc(-c2noc(CCc3ccccc3)n2)o1,-119*
Fc1ccc2c(c1)/C(=N/Nc1ccccn1)CCS2,-72*
Cc1cc(C(=O)CS(=O)(=O)c2ccccc2)cc(C)c1O,-85*
Cc1cccc(Nc2ncnc3ccccc23)c1,-98*
Cc1scc(C(=O)N/N=C/c2ccc(Cl)s2)c1C,-93*
Cc1ccc(-c2ccc3c(c2)S(=O)(=O)c2ccccc2C3=O)cc1,-156*
O=C(COC(=O)[C@@H]1CCCN1S(=O)(=O)c1ccc(Cl)cc1)NCC(F)(F)F,31
Cc1ccc(OCc2cc(C(=O)NCC(C)(C)N3CCOCC3)no2)cc1C,-122*
CC(C)Nc1ncnc2c1cnn2-c1ccc(Cl)cc1,56
O=C(Nc1ccc2c(c1)oc1ccccc12)c1ccc(Br)o1,-210*
CCn1nc(C)c(CNC(=O)Nc2ccc3c(c2)OCO3)c1C,-70*
COc1ccc(/C=C/C(=O)c2ccoc2)cc1,-62*
COc1cc(CNCCO)ccc1OCC(=O)Nc1ccc(Br)cc1,-69*
Cc1coc2c1C(=O)C(=O)c1c-2ccc2c1CCCC2(C)C,63
COc1ccc(/C=C(\C#N)C(=O)OCC(=O)Nc2ccc(-c3nc4ccc(C)cc4s3)cc2)cc1,-70*
c1ccc(NCc2nc(-c3ccccc3)no2)cc1,-133*
CCOc1ccc(C(=O)Nc2c(C(N)=O)oc3ccccc23)cc1,-115*
Cc1nn(-c2ccccc2)c(C)c1/C=N/NC(=O)c1cccs1,-68*
CC1(C)CC(=O)c2sc(NC(=O)C3COc4ccccc4O3)nc2C1 (centres undefined),-101*
CCc1ccc(/C=C2\SC(=S)N(CCC(=O)Nc3cc(C)on3)C2=O)cc1,69
Cc1ccc(C(=O)Nc2ccc3ccccc3c2)cc1,66
Fc1ccc(/C=N/Nc2cc(N3CCOCC3)ncn2)cc1,-88*
Cc1csc2nc(CCNS(=O)(=O)c3cccs3)cn12,-141*
SMILES,aSyn UTR act
Cc1nc2ccccc2c(=O)n1/N=C/c1cccs1,-79*
CCN(CC)c1ccc(/C=N/Nc2nc3ccccc3[nH]2)c(O)c1,84
Cc1ccc(OCc2ccc(C(=O)Nc3nccs3)o2)cc1,-88*
O=C(C#Cc1ccccc1)Nc1ccccc1F,-141*
N#C/C(=C\c1ccc([N+](=O)[O-])cc1)C(=O)Nc1ccccc1O,-112*
Cc1ccc(N=Nc2c(O)n(CN3CCOCC3)c3ccccc23)cc1,-116*
O=C(Nc1ccc(Cl)cc1)c1ccc2snnc2c1,-149*
COc1cccc(COC(=O)Nc2ccccc2F)c1,-146*
COc1ccc(Nc2ncnc3c2oc2ccccc23)cc1,-160*
N/C(=N\OC(=O)CCCc1ccccc1)c1ccccc1Cl,-98*
CC(=O)COc1ccc2c(C)c(C)c(=O)oc2c1,-118*
Cc1ccc(OCCCSc2ncccn2)cc1C,-104*
Cc1nc(-c2ccccc2)sc1-c1ccnn1C,-111*
CNc1oc(-c2cccc3ccccc23)nc1C#N,-105*
